The target in assay [1] is Peroxisome proliferator-activated receptor delta (Homo sapiens) (UniProt Q03181). Put plainly: qHTS assay for small molecule agonists of peroxisome proliferator-activated receptor delta signaling (AID 588534).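 Further: 0% = DMSO basal wells and 100% = positive control agonist at 10 µM.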 An outline of the steps: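 Cells carrying a PPAR-delta beta-lactamase reporter were treated with compounds for 18 h at 37 °C in agonist mode. CCF4 fluorescence was read after 2 h; EC50 and efficacy from Hill fits.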
Chain of Peroxisome proliferator-activated receptor delta (Homo sapiens) (Q03181 whole entry, looked up): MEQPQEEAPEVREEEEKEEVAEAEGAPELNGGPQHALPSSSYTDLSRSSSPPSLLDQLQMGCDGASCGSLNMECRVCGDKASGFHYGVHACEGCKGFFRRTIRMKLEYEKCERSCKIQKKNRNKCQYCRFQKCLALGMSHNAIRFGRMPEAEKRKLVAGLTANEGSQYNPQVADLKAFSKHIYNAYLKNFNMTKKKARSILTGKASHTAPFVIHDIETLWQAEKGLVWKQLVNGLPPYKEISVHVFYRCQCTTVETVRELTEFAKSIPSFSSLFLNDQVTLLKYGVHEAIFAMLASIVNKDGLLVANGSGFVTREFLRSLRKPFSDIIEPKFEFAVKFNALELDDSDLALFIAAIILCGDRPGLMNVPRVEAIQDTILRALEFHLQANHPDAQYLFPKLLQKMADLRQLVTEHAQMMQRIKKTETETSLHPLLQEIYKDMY
(In general: qHTS replaces the single test concentration by a dilution series.)

In assay [2] the target is Peroxisome proliferator-activated receptor gamma (Homo sapiens) (UniProt P37231). Put plainly: qHTS assay for small molecule agonists of peroxisome proliferator-activated receptor gamma signaling (AID 588536; active means well fitted curve in the direction sought with a large enough effect in the signal ratio, with a control signal flat, not every such curve was filed as active; the % refers to the signal ratio;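 further: 0% = DMSO basal wells and 100% = rosiglitazone at 2 µM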). An outline of the steps: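 HEK293 UAS-bla reporter line, 1% charcoal/dextran FBS; titration, 16 h, 37 C; CCF4 loading 2 h RT; fluorescence 460/530 nm. Normalized to rosiglitazone 2 uM = 100%, DMSO = 0%.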
Chain of Peroxisome proliferator-activated receptor gamma (Homo sapiens) (P37231 whole entry, looked up): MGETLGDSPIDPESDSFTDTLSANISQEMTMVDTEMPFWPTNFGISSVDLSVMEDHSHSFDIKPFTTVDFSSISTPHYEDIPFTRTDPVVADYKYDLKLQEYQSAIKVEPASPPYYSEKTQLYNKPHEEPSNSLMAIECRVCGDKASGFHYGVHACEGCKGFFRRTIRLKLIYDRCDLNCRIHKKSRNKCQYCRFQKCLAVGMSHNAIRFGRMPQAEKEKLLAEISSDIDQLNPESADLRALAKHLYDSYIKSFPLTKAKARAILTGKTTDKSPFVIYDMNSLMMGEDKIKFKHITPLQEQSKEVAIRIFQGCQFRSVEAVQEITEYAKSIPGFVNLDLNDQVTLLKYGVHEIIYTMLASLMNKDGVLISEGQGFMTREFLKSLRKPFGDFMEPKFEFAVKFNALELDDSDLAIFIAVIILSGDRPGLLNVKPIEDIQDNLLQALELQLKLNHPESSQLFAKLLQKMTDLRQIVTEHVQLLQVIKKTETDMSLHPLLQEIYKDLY

Assay [3] shares this target. Put plainly: qHTS assay for small molecule antagonists of peroxisome proliferator-activated receptor gamma signaling (AID 588537; active means well fitted inhibition curve with a large enough effect in the signal ratio, with a control signal flat, not every such curve was filed as active; the % refers to the signal ratio;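 further: reporter cells co-stimulated with 50 nM rosiglitazone agonist during compound treatment; % of control where 0% means no effect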). In short, it runs like this:
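We seeded GeneBLAzer HEK293 reporter cells at 3000 per well, allowed 6-6.5 h attachment at 37 C, then co-treated with test compound titrations and 50 nM rosiglitazone overnight (16 h). Inhibition was quantified from 460/530 nm emission ratios.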

The target in assay [4] is Vitamin D3 receptor (Homo sapiens) (UniProt P11473). Put plainly: qHTS assay for small molecule antagonists of vitamin D receptor signaling (AID 588541).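 Further: receptor activated by calcitriol during compound treatment; series mostly up to about 77 µM; on the % scale 0 is the no-effect control and ±100 the full control effect.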 In short, it runs like this:
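VDR-UAS-bla HEK293T cells (2000/well, 2% charcoal-stripped FBS) were treated with titrated compounds plus 1-alpha,25-dihydroxyvitamin D3 (50 nM or 3 nM final) for 16 h at 37 C. CCF4 beta-lactamase fluorescence was read; Hill fits gave IC50.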

For assay [5] the target is unchanged. Put plainly: qHTS assay for small molecule agonists of vitamin D receptor signaling (AID 588543).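 Further: 0% = DMSO basal and 100% = reference agonist control.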 In short, it runs like this:
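Measured: β-lactamase reporter activity (CCF4, 405 nm excitation, 460/530 nm emission) in HEK293T VDR-UAS-bla cells after 16 h compound exposure at 37 °C. Normalization against 50 nM 1α,25-dihydroxyvitamin D3 and DMSO; Hill-fit EC50.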

Assay [6] has as its target Retinoic acid receptor RXR-alpha (Homo sapiens) (UniProt P19793). Put plainly: qHTS assay for small molecule agonists of retinoid X receptor alpha signaling (AID 588544).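 Further: 0% = DMSO basal wells and 100% = reference agonist.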
Assay [7] concerns the target Thyroid hormone receptor beta (Homo sapiens) (UniProt P10828). Put plainly: qHTS assay for small molecule agonists of thyroid hormone receptor beta signaling (AID 588545).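 Further: 0% = DMSO only and 100% = 10 nM T3.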 In short, it runs like this:
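TR-UAS-bla GripTite HEK 293 cells (2500/well, medium with 2% charcoal/dextran FBS) were treated in agonist mode for 18 h at 37 C, titrated. Beta-lactamase was read by CCF4 ratio after 2 h; normalized to 10 nM T3 (100%) and DMSO, Hill-fitted for EC50 and efficacy.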

Assay [8] in a line: qHTS assay for small molecule antagonists of retinoid X receptor alpha signaling (AID 588546; active means well fitted inhibition curve with a large enough effect in the signal ratio, with a control signal flat, not every such curve was filed as active; the % refers to the signal ratio;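 further: cells stimulated with 9-cis-retinoic acid as agonist; on the % scale 0 is the no-effect control and ±100 the full control effect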). The note with it: HEK293T RXRa-UAS-bla, beta-lactamase ratio, antagonist mode; measured here: W530 green channel, cytotoxicity proxy. An outline of the steps: (§1)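 Beta-lactamase reporter inhibition, read as CCF4 fluorescence ratio (ex 405, em 460/530 nm) after 2 h at RT. HEK293T UAS-bla cells, 2500/well, were stimulated with 9-cis-RA at 500 or 100 nM final alongside test compound for 18 h at 37 C.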

Assay [9] deals with Retinoic acid receptor RXR-alpha (Homo sapiens) (UniProt P19793). The description is as above. The note with it: HEK293T RXRa-UAS-bla, beta-lactamase ratio, antagonist mode. An outline of the steps: as §1
Chain of Retinoic acid receptor RXR-alpha (Homo sapiens) (P19793 whole entry, looked up): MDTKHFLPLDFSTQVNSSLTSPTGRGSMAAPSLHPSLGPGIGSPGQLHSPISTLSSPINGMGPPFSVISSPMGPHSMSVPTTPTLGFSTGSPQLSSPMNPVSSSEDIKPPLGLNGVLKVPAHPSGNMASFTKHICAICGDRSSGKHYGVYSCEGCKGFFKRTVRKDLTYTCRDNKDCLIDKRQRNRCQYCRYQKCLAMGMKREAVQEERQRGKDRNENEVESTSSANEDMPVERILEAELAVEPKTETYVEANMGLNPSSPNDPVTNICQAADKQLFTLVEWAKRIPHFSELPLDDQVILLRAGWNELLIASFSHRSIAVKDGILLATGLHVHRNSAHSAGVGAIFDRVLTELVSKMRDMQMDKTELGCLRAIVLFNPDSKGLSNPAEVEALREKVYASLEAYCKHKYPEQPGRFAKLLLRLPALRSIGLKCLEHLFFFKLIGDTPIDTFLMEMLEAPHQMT
In assay [10] the target is Thyroid hormone receptor beta (Homo sapiens) (UniProt P10828). Put plainly: qHTS assay for small molecule antagonists of thyroid hormone receptor beta signaling (AID 588547; active means well fitted inhibition curve with a large enough effect in the signal ratio, with a control signal flat, not every such curve was filed as active; the % refers to the signal ratio;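 further: cells stimulated with 0.4 nM T3 agonist during compound exposure; series mostly up to about 77 µM; on the % scale 0 is the no-effect control and ±100 the full control effect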). To be noted: TR-UAS-bla HEK293, beta-lactamase ratio, antagonist mode, 18 h. In short, it runs like this:
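TR-UAS-bla GripTite HEK293 cells in 2% charcoal/dextran FBS medium were preincubated 4 h at 37 C, given compound (0.59 nM to 92 uM) plus 0.4 nM T3 (final) for 18 h, then CCF4 for 2 h at RT; Hill fit gave IC50.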

The nature of assay [11]: qHTS assay for environmental chemicals that activate the Aryl hydrocarbon Receptor (AhR) signaling pathway (AID 651777; active means well fitted curve in the direction sought with a large enough effect; an effect the other way counts as inactive or inconclusive; further: nearly all actives have a fitted effect of over 15% in size; further: potency means the concentration at half of the fitted maximal effect; on activation: % of control where 0% means no effect). To be noted: 1A2-DRE human hepatoma cells, luciferase, 24 h; activation: stronger effect = higher value. In short, it runs like this: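 Human hepatoma 1A2-DRE cells, stably carrying a dioxin response element and CYP1A2 promoter driving luciferase, were exposed to compounds for 24 hr at 37 C and 5% CO2. Luciferase signal was then read after 30 min One-Glo at room temperature.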

Assay [12] has as its target Peroxisome proliferator-activated receptor alpha (Homo sapiens) (UniProt Q07869). Put plainly: qHTS assay for small molecule agonists of the peroxisome proliferator-activated receptor alpha (PPARalpha) signaling pathway (AID 651778; active means well fitted curve in the direction sought with a large enough effect; an effect the other way counts as inactive or inconclusive; further: % of control where 0% means no effect). The note with it: PathHunter PPARalpha complementation, chemiluminescence, 6 h; max response: stronger effect = higher value. An outline of the steps: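 Cells plated at 2,000/well and held overnight at 37 C, 5% CO2, then compound added by pin tool for 6 hr; after PathHunter detection reagent and 60 min at room temperature, chemiluminescence from enzyme complementation was read.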

Assay [13] in a line: qHTS assay for small molecule agonists of the antioxidant response element (ARE) signaling pathway measured by Nrf2-dependant transcriptional activity (AID 720636; active means well fitted curve in the direction sought with a large enough effect in the repeat runs; an effect the other way counts as inactive or inconclusive; further: % of control where 0% means no effect). An outline of the steps: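 ARE-luc HepG2 cells carrying an Nrf2-responsive luciferase reporter were plated in medium with 1% dialyzed FBS, left 6 hr at 37 C to attach, then exposed to compound for 16 hr. Luciferase luminescence was read after ONE-Glo addition.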

Assay [14] in a line: qHTS assay for small molecule agonists of the antioxidant response element (ARE) signaling pathway measured by Nrf2-dependant transcriptional activity - cell viability counter screen (AID 720653; active means well fitted curve in the direction sought with a large enough effect in the repeat runs; an effect the other way counts as inactive or inconclusive; further: on the % scale 0 is the no-effect control and ±100 the full control effect). To be noted: ARE-bla HepG2 viability, CellTiter-Glo ATP luminescence, 16 h; max response: stronger effect = lower value. An outline of the steps:
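ARE-bla HepG2 cells (2,000/well) rested 5 hrs at 37C/5% CO2, then exposed to compounds in DMSO for 16 hrs. Viability was read in the same wells as intracellular ATP by luminescence, 30 min at room temperature after reagent addition.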

The nature of assay [15]: qHTS assay for cell viability of HEK293 cells (AID 743288; active means well fitted curve in the direction sought with a large enough effect; an effect the other way counts as inactive or inconclusive; further: on the % scale 0 is the no-effect control and ±100 the full control effect; nearly all actives have a fitted effect of over 50% in size). The note with it: ATP luminescence (CellTiter-Glo), 18 h; max response: stronger effect = lower value. In short, it runs like this:
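Luminescent ATP quantitation served as the viability read-out. Cells (parental HEK293, 2,000/well) received compounds after at least 5 h at 37 C and were exposed for 18 h before a 30 min room-temperature reagent step.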

Assay [16] in a line: qHTS assay for cell viability of the p53RE-bla HCT-116 cell line (AID 743292; active means well fitted curve in the direction sought with a large enough effect; an effect the other way counts as inactive or inconclusive; further: on the % scale 0 is the no-effect control and ±100 the full control effect; nearly all actives have a fitted effect of over 55% in size). An outline of the steps: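 CellSensor p53RE-bla HCT-116 cells, 4,000/well, preincubated 5 h at 37 C, then exposed to compounds in DMSO for 16 h at 37 C. Viability read as CellTiter-Glo luminescence (intracellular ATP) after 30 min at room temperature.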
Assay [17] has as its target Glucocorticoid receptor (Homo sapiens) (UniProt P04150). Put plainly: qHTS assay for small molecule agonists of glucocorticoid receptor signaling (AID 588532; active means well fitted curve in the direction sought with a large enough effect in the signal ratio, with a control signal flat; the % refers to the signal ratio;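 further: 100% = dexamethasone at 0.1 µM and 0% = DMSO only wells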). To be noted: HeLa MMTV-bla, beta-lactamase ratio, agonist, 18 h; activation: stronger effect = higher value, percent of dexamethasone control, DMSO zero. An outline of the steps: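 Titration series, up to 92 uM, applied to GRE-bla HeLa cells for 18 h at 37 C. Detection by CCF4 FRET substrate after 2 h at RT.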

Assay [18] in a line: qHTS assay for small molecule antagonists of peroxisome proliferator-activated receptor delta signaling (AID 588535).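 Further: cells co-treated with a PPAR-delta agonist as stimulator during compound exposure.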 To be noted: HEK293T PPARd-UAS-bla, beta-lactamase FRET ratio, 18 h; 460 nm channel. In short, it runs like this:
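Reporter: UAS-bla under PPAR-delta response element, HEK293T host. Medium: 2% charcoal/dextran FBS. Dosing: titration, 18 hrs, 37 C. Detection: CCF4, 2 hrs RT, 405 ex/460 and 530 em.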

A short description of assay [19]: qHTS assay for small molecule activators of the p53 signaling pathway (AID 651743; active means well fitted activation curve with a large enough effect in the signal ratio, not every such curve was filed as active; the % refers to the signal ratio; further: series mostly up to about 92 µM; % of control where 0% means no effect). The note with it: HCT-116 p53RE-bla, beta-lactamase FRET ratio, 16 h; activation: stronger effect = higher value. In short, it runs like this:
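Cell-based beta-lactamase reporter (p53 response elements, HCT-116 background). After a 5-hour preincubation, cells received compound for 16 hours at 37 C; substrate development ran 2 hours at room temperature.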

The target of assay [20] is Nuclear receptor subfamily 1 group I member 2 (Rattus norvegicus) (UniProt Q9R1A7). Put plainly: qHTS assay for small molecule activators of the rat pregnane X receptor (rPXR) signaling pathway (AID 651751; call rule not given here; further: 0% is about no effect). The note with it: rPXR reporter cells, luciferase (One-Glo), 24 h.
Chain of Nuclear receptor subfamily 1 group I member 2 (Rattus norvegicus) (Q9R1A7 whole entry, looked up): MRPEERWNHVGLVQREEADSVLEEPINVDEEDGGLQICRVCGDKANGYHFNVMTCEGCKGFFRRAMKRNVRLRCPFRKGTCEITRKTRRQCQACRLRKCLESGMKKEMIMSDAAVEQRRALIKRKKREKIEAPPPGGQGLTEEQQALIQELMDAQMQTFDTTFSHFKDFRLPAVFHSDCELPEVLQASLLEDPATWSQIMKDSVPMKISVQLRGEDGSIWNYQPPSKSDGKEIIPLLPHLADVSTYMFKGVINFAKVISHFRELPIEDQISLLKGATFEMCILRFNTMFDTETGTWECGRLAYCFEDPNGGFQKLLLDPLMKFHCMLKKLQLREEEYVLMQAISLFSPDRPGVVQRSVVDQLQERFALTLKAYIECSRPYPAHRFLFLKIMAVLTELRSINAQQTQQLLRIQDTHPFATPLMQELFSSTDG

Inconclusive results are not listed. Activity calls are given as the source filed them. Unless noted, the call rests on the fitted dose curve.

Results on 6 molecules are retold here after PubChem BioAssay (NCATS).

Chain of Glucocorticoid receptor (Homo sapiens) (P04150 whole entry, looked up): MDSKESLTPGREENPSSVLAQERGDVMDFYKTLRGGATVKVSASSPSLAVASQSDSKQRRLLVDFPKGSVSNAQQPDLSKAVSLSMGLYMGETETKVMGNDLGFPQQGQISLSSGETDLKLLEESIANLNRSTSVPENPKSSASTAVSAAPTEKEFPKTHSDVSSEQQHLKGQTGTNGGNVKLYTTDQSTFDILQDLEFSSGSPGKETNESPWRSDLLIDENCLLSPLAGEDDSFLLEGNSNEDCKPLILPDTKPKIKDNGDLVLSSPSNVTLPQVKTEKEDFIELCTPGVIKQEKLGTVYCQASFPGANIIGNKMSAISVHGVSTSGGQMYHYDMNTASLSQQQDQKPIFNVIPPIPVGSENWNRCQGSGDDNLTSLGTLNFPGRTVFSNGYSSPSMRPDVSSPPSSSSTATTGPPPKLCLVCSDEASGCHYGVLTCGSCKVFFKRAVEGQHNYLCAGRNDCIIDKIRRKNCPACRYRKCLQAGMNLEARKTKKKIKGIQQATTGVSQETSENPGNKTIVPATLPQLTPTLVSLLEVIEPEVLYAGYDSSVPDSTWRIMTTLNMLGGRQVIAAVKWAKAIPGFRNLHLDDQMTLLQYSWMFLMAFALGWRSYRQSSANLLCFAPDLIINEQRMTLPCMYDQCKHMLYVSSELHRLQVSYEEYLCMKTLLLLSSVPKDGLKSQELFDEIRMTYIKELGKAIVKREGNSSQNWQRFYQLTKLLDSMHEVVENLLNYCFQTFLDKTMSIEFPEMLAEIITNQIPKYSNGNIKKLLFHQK
Chain of Vitamin D3 receptor (Homo sapiens) (P11473 whole entry, looked up): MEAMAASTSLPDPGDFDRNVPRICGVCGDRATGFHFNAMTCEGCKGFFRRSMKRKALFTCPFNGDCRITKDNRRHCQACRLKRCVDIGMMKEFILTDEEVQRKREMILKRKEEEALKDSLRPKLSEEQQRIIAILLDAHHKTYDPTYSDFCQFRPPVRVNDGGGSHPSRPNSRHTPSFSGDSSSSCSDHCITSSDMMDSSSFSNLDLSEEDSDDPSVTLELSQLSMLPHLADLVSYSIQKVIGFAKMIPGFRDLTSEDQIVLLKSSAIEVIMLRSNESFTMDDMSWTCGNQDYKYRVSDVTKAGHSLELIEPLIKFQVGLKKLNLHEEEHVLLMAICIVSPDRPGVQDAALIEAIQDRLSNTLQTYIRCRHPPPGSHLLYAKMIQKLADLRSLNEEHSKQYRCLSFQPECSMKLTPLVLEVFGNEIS
Chain of Thyroid hormone receptor beta (Homo sapiens) (P10828 whole entry, looked up): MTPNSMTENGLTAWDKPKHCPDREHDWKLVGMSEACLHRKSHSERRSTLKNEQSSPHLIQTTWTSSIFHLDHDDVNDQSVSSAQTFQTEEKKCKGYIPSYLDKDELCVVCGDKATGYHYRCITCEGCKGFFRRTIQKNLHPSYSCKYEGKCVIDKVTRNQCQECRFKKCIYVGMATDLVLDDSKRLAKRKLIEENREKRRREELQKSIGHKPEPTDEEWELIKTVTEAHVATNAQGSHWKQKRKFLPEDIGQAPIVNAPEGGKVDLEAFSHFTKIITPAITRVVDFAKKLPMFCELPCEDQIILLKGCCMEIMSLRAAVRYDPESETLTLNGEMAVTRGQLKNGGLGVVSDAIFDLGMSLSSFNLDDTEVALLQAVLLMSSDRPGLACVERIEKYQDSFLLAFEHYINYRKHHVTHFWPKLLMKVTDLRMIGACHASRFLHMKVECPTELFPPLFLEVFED
Chain of Peroxisome proliferator-activated receptor alpha (Homo sapiens) (Q07869 whole entry, looked up): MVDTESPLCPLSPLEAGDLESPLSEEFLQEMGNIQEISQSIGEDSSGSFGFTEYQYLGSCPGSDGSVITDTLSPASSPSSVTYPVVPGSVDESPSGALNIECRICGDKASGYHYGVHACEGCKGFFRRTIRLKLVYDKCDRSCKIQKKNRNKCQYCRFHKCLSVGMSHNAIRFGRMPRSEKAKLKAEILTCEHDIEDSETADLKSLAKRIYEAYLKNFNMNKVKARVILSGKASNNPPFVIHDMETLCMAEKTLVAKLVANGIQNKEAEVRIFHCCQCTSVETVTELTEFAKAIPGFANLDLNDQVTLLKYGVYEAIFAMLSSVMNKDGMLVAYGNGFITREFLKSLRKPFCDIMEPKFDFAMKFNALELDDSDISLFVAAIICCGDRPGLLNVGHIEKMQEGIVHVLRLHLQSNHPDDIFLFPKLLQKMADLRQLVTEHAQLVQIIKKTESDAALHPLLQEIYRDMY

Turning to `OC(Cn1cncn1)(c1ccc(F)cc1)c1ccccc1F` (stereo not drawn), the molecule was called inactive in [1] and in assay [5]. Moreover, the Potency result in assay [2], in assay [3], in [4], in assay [6], in assay [7] and in [13] was “inactive” each time. In assay [16], the Potency entry is “inactive”. The max response in [8] is -19.4%; in assay [9] it was -2.11% (inactive); in [12], -2.15% (inactive); in [14] it was -4.37% (inactive); in assay [15], -3.84% (inactive). In [10], the activity change % (negative = inhibition) was 10.3% (inactive). The activation in assay [11] is -1.4% (inactive).

With `CCOP(=O)(OCC)SCSP(=S)(OCC)OCC`, the figures for the activation in assay [17] and in [11] were -5.04% (inactive) and 6.55% (inactive), respectively. Also, the molecule was called inactive in assay [1] and in assay [5]. The max response is -37.2% in assay [18]; -5.91% in assay [8]; -0.113% (inactive) in [12]; -1.01% (inactive) in assay [14]; -5.51% (inactive) in assay [15]. Moreover, the Potency entry in assay [2], in assay [3], in assay [4], in assay [7], in assay [13] and in [16] was “inactive” each time. For the same molecule, in assay [10], the activity change % (negative = inhibition) was -5.46% (inactive).

On to `O=C(O)C(F)(F)C(F)(F)C(F)(F)C(F)(F)C(F)(F)F`, for which the activation is 4.09% (inactive) in assay [17] and -4.82% (inactive) in assay [19]. The outcome in assay [1] and in [5] was inactive. The max response in [18] was -15.9%; in assay [8] it was 3.1%; in assay [9], -23% (inactive); in assay [12], 4.72% (inactive); in [14] it was 3.24% (inactive); in [15] it was -9.96% (inactive). Further, in [20], the max response is 2.05% (inactive). Besides, the Potency result in assay [2], in assay [3], in assay [4], in assay [6], in [7] and in assay [16] was “inactive” in each case. Also, in assay [10], the activity change % (negative = inhibition) was 8.21% (inactive).

With `CC(Oc1ccc(Cl)cc1Cl)C(=O)O` (stereo not drawn), the activation was 6.74% (inactive) in assay [17], 0.243% (inactive) in assay [19] and -1.09% (inactive) in assay [11]. For the same molecule, the Potency result in assay [3], in assay [4], in assay [6], in assay [7], in assay [13] and in assay [16] was “inactive” each time. Moreover, in assay [5], the outcome was inactive. Further, the max response in assay [8] was 2.43%; in assay [12], 0.174% (inactive); in [14] it was 8.84% (inactive); in assay [15], -4.02% (inactive); in assay [20], -2.29% (inactive).

Take `CCOP(=S)(OCC)Oc1cnc2ccccc2n1`: the activation is -1.45% (inactive) in [17] and 6.75% (inactive) in assay [19]. The outcome in [1] was inactive. The max response in assay [18] is 6.57%; in [8], 6.33%; in assay [9], -25.5% (inactive); in assay [12], -1.06% (inactive); in assay [14] it was 3.82% (inactive); in assay [20], 7.55% (inactive). Moreover, the Potency entry in assay [2], in assay [3], in assay [7] and in [16] was “inactive” throughout. The activity change % (negative = inhibition) in assay [10] is -0.975% (inactive). Moreover, the Potency in assay [11] was 35.5 µM (active).

Take `COP(=S)(OC)Oc1ccc([N+](=O)[O-])c(C)c1`: the activation in [17] is -13.6% (inactive); in assay [19], -5.64% (inactive). For the same molecule, the call in [1] and in assay [5] was inactive. The Potency entry in [2], in [3], in assay [4], in [6], in assay [7] and in [13] was “inactive” throughout. Moreover, the Potency entry in [16] is “inactive”. Further, the max response was -7.02% in assay [8]; -30.1% (inactive) in [9]; -4.6% (inactive) in [12]; -3.17% (inactive) in [14]; -7.08% (inactive) in assay [15]; -1.75% (inactive) in [20]. In addition, the activity change % (negative = inhibition) in assay [10] is 7.88% (inactive).
